Bioassay records from PubChem BioAssay.
Rab9 prom act = qHTS Assay for Rab9 Promoter Activators; Huh7 Rab9 promoter-luciferase reporter, luminescence, 24 h; Potency, µM (titrated, usually from 9.22 µM), without a hit: top-dose activation, negative = inhibition, hits mostly activators; actives 2.8% (n = 320,000); AID 485297, 2010; further: % of control where 0% means no effect; nearly all actives have a fitted effect of over 60% in size
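Promoter activation is measured as luciferase luminescence in Huh7 cells stably transfected with a Rab9 promoter–luciferase construct, following 24 h compound exposure at 37 °C and 10 min reagent incubation at ambient temperature.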
FLuc counter = qHTS profiling assay for firefly luciferase inhibitor/activator using purifed enzyme and Km concentrations of substrates (counterscreen for miR-21 project); Luciferin 4-monooxygenase (Photinus pyralis), P08659; actives 6.9% (n = 360,000); Potency, µM (series often up to 57.5 µM), without a hit: at the highest dose activity change, negative = inhibition, most hits filed as inhibitors; purified FLuc, Km substrates, luminescence inhibition;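 further: plate controls were vehicle for no effect and reference inhibitor for full effect; nearly all actives have a fitted effect of over 55% in size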
Target sequence (P08659 whole entry, looked up): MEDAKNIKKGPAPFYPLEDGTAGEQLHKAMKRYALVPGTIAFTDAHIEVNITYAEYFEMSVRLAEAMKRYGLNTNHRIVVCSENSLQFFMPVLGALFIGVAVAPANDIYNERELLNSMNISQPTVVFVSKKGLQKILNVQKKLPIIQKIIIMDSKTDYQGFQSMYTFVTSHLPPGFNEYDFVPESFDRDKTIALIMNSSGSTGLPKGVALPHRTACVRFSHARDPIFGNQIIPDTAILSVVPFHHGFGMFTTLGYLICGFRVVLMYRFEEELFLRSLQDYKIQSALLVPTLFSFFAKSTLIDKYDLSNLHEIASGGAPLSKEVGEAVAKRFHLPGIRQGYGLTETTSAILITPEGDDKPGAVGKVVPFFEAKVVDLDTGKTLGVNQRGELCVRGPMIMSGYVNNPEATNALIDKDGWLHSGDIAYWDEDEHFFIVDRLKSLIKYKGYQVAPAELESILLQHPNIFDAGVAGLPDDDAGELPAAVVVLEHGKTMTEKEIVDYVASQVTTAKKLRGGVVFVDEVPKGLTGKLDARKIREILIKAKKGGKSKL
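Purified P. pyralis luciferase (10nM final) with 10uM D-luciferin and 10uM ATP (Km levels) in 50mM Tris acetate pH 7.5, 10mM Mg acetate, 0.01% Tween-20, 0.05% BSA; qHTS 6-point titration, ~60 µM downward; luminescence read.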
NPC1 prom act = qHTS Assay for NPC1 Promoter Activators | Huh7 NPC1 promoter luciferase reporter, 24 h | Potency, µM (highest dose often 9.22 µM), without a hit: at the highest dose activation, most hits filed as activators | actives 2.4% (n = 320,000); further: % of control where 0% means no effect; nearly all actives have a fitted effect of over 60% in size
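Stably transfected Huh7 (NPC1 promoter→luciferase), 1500 cells/well in Opti-MEM + 10% FBS, 2 h settle, then compound 24 h at 37 °C. Luminescence after 10 min with Amplite reagent.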
ELG1 genotoxic = qHTS screen for small molecules that induce genotoxicity in human embryonic kidney (HEK293T) cells expressing luciferase-tagged ELG1 | HEK293T ELG1-luciferase reporter, luminescence, 16 h | Potency, µM (series often up to 46 µM), for the others: at the highest dose activity change, positive = activation, hits mostly activators | actives 1.3% (n = 330,000) | AID 504466, 2011; further: % of control where 0% means no effect; nearly all actives have a fitted effect of over 60% in size
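Luminescence read-out: rising ELG1-luciferase signal, reflecting elevated ELG1 protein under genetic stress, flags genotoxic compounds. Cells were treated for 16 hr at 37 °C before ONE-Glo detection.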
SMN2 splice enh = qHTS Assay for Enhancers of SMN2 Splice Variant Expression | HEK293 SMN2-luciferase splicing reporter, luminescence, 30-36 h | Potency, µM (highest dose often 46.1 µM), without a hit: at the top dose activity change, positive = activation, usual class: activators | actives 2.8% (n = 210,000); further: % of control where 0% means no effect; nearly all actives have a fitted effect of over 55% in size
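HEK293 cells carry an SMN2 minigene-luciferase reporter in which exon 7 inclusion puts luciferase in frame. Cells were seeded at 2000 cells/well, attached for 10-12 hours, then exposed to compounds for 30-36 hours at 37C before ONE-Glo luminescence.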
Luc counter = Counterscreen for Luciferase (Kinase-Glo TM) Inhibition; Kinase-Glo luciferase, ATP luminescence, 8 min; Potency, µM (highest dose often 38.3 µM), for inactives: at the top dose activity change, negative = inhibition, usual class: inhibitors; actives 0.28% (n = 200,000); further: on the % scale 0 is the no-effect control and ±100 the full control effect; nearly all actives have a fitted effect of over 60% in size
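Compounds were added to a substrate mix at pH 7.2 (50 mM imidazole, 10 uM ATP, within the enzyme's linear range), followed by Kinase-Glo detection reagent; luminescence was measured after 8 minutes at ambient temperature.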
Active calls of the source: *; [ ] = remark or other dose. Compounds with a hit are over-represented: about 7.5% of the library has one in this group of screens. The call rests on the fitted dose curve; in most records, active means well fitted curve in the direction sought with a large enough effect; inconclusive means small, poorly fitted or top-dose-only effect, or another doubt; inactive means no such curve, though single readings can be large; an effect the other way counts as inactive or inconclusive. Potency means the concentration at half of the fitted maximal effect.

Results for CCOC(=O)Cc1csc(NC(=O)Cc2ccccc2)n1 ?
Rab9 prom act: 1%; FLuc counter: -1%; NPC1 prom act: -3%; ELG1 genotoxic: 1%; Luc counter: -2%

Results for COc1cccc(/C=N/Nc2ncnc3c2[nH]c2ccc(C)cc23)c1OC ?
Rab9 prom act: 24%; FLuc counter: 1.5µM*; NPC1 prom act: 17%; ELG1 genotoxic: 8%

What do the screens show for `CCSc1nc2n(n1)C(c1ccc(C(=O)O)cc1)C(C(=O)Nc1ccccc1C)=C(C)N2` (stereo not drawn)?
FLuc counter: -3%

How did O=C(N/N=C/c1ccc(Cl)cc1)c1cc2c(s1)-c1ccccc1CC2 do in these assays?
Rab9 prom act: -10%; FLuc counter: -2%; NPC1 prom act: -17%; ELG1 genotoxic: 0%; SMN2 splice enh: 19%; Luc counter: 4%

How did CCN(CC)c1ccc(NC(=O)c2ccc(Br)o2)cc1 do in these assays?
Rab9 prom act: 0.79µM*; FLuc counter: 5.4µM*; NPC1 prom act: 1.6µM*; ELG1 genotoxic: inconclusive; SMN2 splice enh: 11µM*; Luc counter: -2%

What do the screens show for `COC(=O)c1ccc(C(=O)Nc2nc3cc(N)c(C)cc3s2)cc1`?
Rab9 prom act: -4%; FLuc counter: -11%; NPC1 prom act: 2%; ELG1 genotoxic: 2%

Results for COc1ccc2c3c(ccc2c1)N[C@H](C(=O)O)CC3 ?
SMN2 splice enh: inconclusive; Luc counter: -8%[7.66 µM]

How did COc1ccc2c(c1)CCc1c-2nc2ccccc2c1N1CCOCC1 do in these assays?
Rab9 prom act: 17%; FLuc counter: 5.4µM*; NPC1 prom act: 1%; ELG1 genotoxic: 4%

How did COc1ccc(-c2cc(C(C)=O)c(C)n2CCC(=O)Nc2ccc(C)c(Cl)c2)cc1 do in these assays?
FLuc counter: -10%

Results for CSc1ccccc1NC(=O)c1cc(C(C)C)on1 ?
Rab9 prom act: inconclusive; FLuc counter: 21µM*; NPC1 prom act: inconclusive; ELG1 genotoxic: 12µM*; SMN2 splice enh: 18%; Luc counter: -8%

What do the screens show for `CCCc1cnc(N2CCN(C(=S)NC)CC2)nc1`?
Rab9 prom act: 4.5µM*; FLuc counter: 17µM*; NPC1 prom act: inconclusive; ELG1 genotoxic: 23µM*

What do the screens show for `O=Nc1ccc2oc(=O)ccc2c1`?
Rab9 prom act: 17%[46.1 µM]; NPC1 prom act: 4%[46.1 µM]; SMN2 splice enh: -5%; Luc counter: -5%

Results for CC(=O)c1ccc(NC(=O)Cn2ncc3c(C)n(Cc4ccc(F)cc4)c(C)c3c2=O)cc1 ?
FLuc counter: -13%; SMN2 splice enh: 1%

What do the screens show for `C#CCOc1ccc(/C=C2/C(=O)NN(c3ccc(F)cc3)C2=O)cc1OC`?
Rab9 prom act: -4%; FLuc counter: 1.9µM*; NPC1 prom act: -4%; ELG1 genotoxic: 4%

Results for Cc1ccc(C(=O)COC(=O)c2cccc(NC(=O)c3ccc([N+](=O)[O-])cc3[N+](=O)[O-])c2)cc1 ?
Rab9 prom act: 1.4µM*; FLuc counter: 0.11µM*; NPC1 prom act: 0.4µM*; ELG1 genotoxic: inconclusive; SMN2 splice enh: inconclusive; Luc counter: -8%

Results for Cc1c(CCC(=O)O)c(=O)oc2cc(OCc3cccc(F)c3)ccc12 ?
Rab9 prom act: 2%; FLuc counter: inconclusive; NPC1 prom act: 0%; ELG1 genotoxic: 2%

What do the screens show for `O=C(Nc1cccc(F)c1)Nc1ccc2c(c1)OCO2`?
Rab9 prom act: 2.8µM*; FLuc counter: 7.6µM*; NPC1 prom act: 2.2µM*; ELG1 genotoxic: inconclusive

How did CC(=O)N1c2ccc(S(=O)(=O)NCC3CCC(C(=O)NCCC(C)C)CC3)cc2CC1C (stereo not drawn) do in these assays?
FLuc counter: 2%

Results for CC(=O)Nc1cccc(C(=O)OCC(=O)Nc2ccc(Cl)cn2)c1 ?
Rab9 prom act: -2%; FLuc counter: inconclusive; NPC1 prom act: 2%; ELG1 genotoxic: 11%

What do the screens show for `CC(C)(C)c1csc(NC(=O)c2cccs2)n1`?
Rab9 prom act: 3.5µM*; FLuc counter: 11µM*; NPC1 prom act: 3.2µM*; ELG1 genotoxic: inconclusive; Luc counter: 0%

How did COC(=O)c1ccc(-c2nc3cc(Cl)c(N)cc3s2)cc1 do in these assays?
Rab9 prom act: 0.89µM*; FLuc counter: 0.076µM*; NPC1 prom act: 0.71µM*; ELG1 genotoxic: inconclusive; SMN2 splice enh: 1.4µM*; Luc counter: inconclusive

Results for O=C(OC1CCOC1=O)c1cc(-c2ccc(Br)cc2)nc2ccccc12 (stereo not drawn) ?
Rab9 prom act: 1%; FLuc counter: 19µM*; NPC1 prom act: -2%; ELG1 genotoxic: -1%; SMN2 splice enh: 8%; Luc counter: 2%

Results for Cc1nc(N)nc(N/N=C/c2c(F)cccc2Cl)n1 ?
Rab9 prom act: -2%; FLuc counter: inconclusive; NPC1 prom act: 7%; ELG1 genotoxic: 8%

Results for COC(=O)/C=C/c1ccc2c(c1)OCO2 ?
Rab9 prom act: -3%; FLuc counter: inconclusive; NPC1 prom act: -2%; ELG1 genotoxic: 7%; SMN2 splice enh: 17%; Luc counter: -11%

What do the screens show for `O=C(COc1ccc(Cl)cc1)Nc1ccc2[nH]ncc2c1`?
Rab9 prom act: -1%; FLuc counter: -16%; NPC1 prom act: 3%; ELG1 genotoxic: -3%

How did Cc1ccc(C(=O)c2oc3ccccc3c2NC(=O)Cc2ccccc2)cc1 do in these assays?
FLuc counter: -1%; SMN2 splice enh: -2%

Results for O=c1cnn([C@@H]2O[C@H](CO)[C@@H](O)[C@H]2O)c(=O)[nH]1 ?
Rab9 prom act: 1%; FLuc counter: 3%; NPC1 prom act: -6%; ELG1 genotoxic: -12%; SMN2 splice enh: 2µM*; Luc counter: -3%

Results for CCc1nnc(NS(=O)(=O)c2ccc(NC(=O)c3ccc(Cl)cc3)cc2)s1 ?
Rab9 prom act: -1%; FLuc counter: 19µM*; NPC1 prom act: -1%; ELG1 genotoxic: -6%; SMN2 splice enh: -12%; Luc counter: 3%

What do the screens show for `Cc1ccc(N2NC(C)(c3cccs3)NC2=S)cc1` (stereo not drawn)?
Rab9 prom act: 3.5µM*; FLuc counter: 9.5µM*; NPC1 prom act: 4.5µM*; ELG1 genotoxic: inconclusive; SMN2 splice enh: 22%; Luc counter: 4%

How did CCOc1ccc(C2C(C(=O)Nc3ccc(OC)cc3)=C(C)Nc3nc(SCc4ccc(Cl)cc4)nn32)cc1 (stereo not drawn) do in these assays?
FLuc counter: 1%
